From a collection of fitness landscapes (doi:10.1016/j.celrep.2020.107928)
Whole data set: some 81,000 sequences, median “one-hybrid fitness for binding parS DNA” near -0.17, cut for the highest 2% near 0.51. The list comes from a sample in which the highest values are over-represented; it also holds similar and randomly drawn sequences.

B1: Caulobacter ParB omega fusion; a variant is named by its letters at X, in order, B8GW30 (parent)
chain: MESVVVGEPGMSEGRRGLGRGLSALLGEVDAAPAQAPGEQLGGSREAPIEILQRNPDQPRRTFREEDLEDLSNSIREKGVLQPILVRPSPDTAGEYQIVAGERAWRAAQRAGLKTVPIMVRELDDLAVLEIGIIENVQRADLNVLEEALSYKVLMEKFERTQENIAQTIGKSXSHVANXMRLLXLPDEVQSYLVSGELTAXHARAIAAAADPVALAKQIIEGGLSVRETEALARKAPNLSAGKSKGGRPPRVKDTDTQALESDLSSVLGLDVSIDHRGSTGTLTITYATLEQLDDLCNRLTRGI

Variants of: B1
Test: one-hybrid fitness for binding parS DNA (scaled: cognate 1, non-cognate 0); higher = stronger binding
Settings: with parS DNA site
Procedure, shortened: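 In E. coli USO, a HIS3 reporter with its site placed 19 bp from the promoter was used to select Caulobacter ParB variants randomised at four specificity codons. Growth lasted 48 hours at 37°C on histidine-free M9 containing 0.1 mM IPTG and 5 mM 3-AT. Fitness was taken as the log change in variant-to-wild-type read ratio from Illumina sequencing of pre- and post-selection plasmids, rescaled between the non-cognate and cognate sites.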

one-hybrid fitness for binding parS DNA, ≤ 0.2:
THDG
EQQR
MVPW
ASII
PLHG
GYPH
CVTM
RHMD
RKMD
RHMH
RRMP
PLPS
QYNK
EHAS
VMVC
RHYV
SIFD
LPVS
RTMH
RFMP
RAMD
RTMD
RAMH
RFMH
TRVI
NMKR
LWSA
HELA
TPTY
TLRR
NTKA
DTKA
NTVA
WIMN
RIYI
TADM
QLFQ
KDMG
RKAH
RKFK
RKFQ
VRYQ
SMCS
TFRT
GREF
GPDK
TATR
NFAG
KFFG
NFFG
DFAG
SCLF
FALR
IHMV
LILG
TTYT
KWSC
LCWL
RDLC
RELC
RSLK
RPLC
QCAL
RIIL
MQLE
WYDG
RDFC
REFC
RPFC
DKNG
YTIY
SSYC

one-hybrid fitness for binding parS DNA, 0.292:
RSFM

one-hybrid fitness for binding parS DNA, 0.325:
RIKM

one-hybrid fitness for binding parS DNA, 0.343:
RKAN

one-hybrid fitness for binding parS DNA, 0.4:
RRMN

one-hybrid fitness for binding parS DNA, 0.372:
RKMN

one-hybrid fitness for binding parS DNA, 0.966:
RHMS

one-hybrid fitness for binding parS DNA, 0.776:
RFFG

one-hybrid fitness for binding parS DNA, 0.808:
RTKA

one-hybrid fitness for binding parS DNA, 0.772:
RIKT

one-hybrid fitness for binding parS DNA, 0.959:
RKAG

one-hybrid fitness for binding parS DNA, 0.946:
RKFG

one-hybrid fitness for binding parS DNA, 0.983:
RFMS

one-hybrid fitness for binding parS DNA, 1.03:
RCFC

one-hybrid fitness for binding parS DNA, 0.892:
RSFC

one-hybrid fitness for binding parS DNA, 1.02:
RAMS
RCLC

one-hybrid fitness for binding parS DNA, 0.994:
RSMS

one-hybrid fitness for binding parS DNA, 0.941:
RFAG

one-hybrid fitness for binding parS DNA, 0.981:
RTMS

one-hybrid fitness for binding parS DNA, 0.704:
RRMS

one-hybrid fitness for binding parS DNA, 0.402:
RSMN

one-hybrid fitness for binding parS DNA, 0.245:
RSMH

one-hybrid fitness for binding parS DNA, 0.939:
RSLC

one-hybrid fitness for binding parS DNA, 0.566:
RTVA

one-hybrid fitness for binding parS DNA, 0.876:
RKMS

one-hybrid fitness for binding parS DNA, 0.407:
RIVN
